# Data: PubChem BioAssay (NCI)
# Compounds without any hit were thinned out: in the full panel of roughly 83,000, 20% have a hit.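 96-well plates, one dose, 48 hours. Percent growth reported; active if below 10.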 Unmarked numbers belong to inactive results. The source made the active and inactive calls.
# How the values were obtained:
# Test in all cases: NCI-60 one-dose screen, 48 h (100 = growth as untreated, 0 = no growth, -100 = all killed)
# Details in all cases: 10 µM unless noted
# [1] = tested on: NCI-H23 lung
# [2] = tested on: NCI-H226 lung
# [3] = tested on: NCI-H322M lung
# [4] = tested on: HOP-62 NSCLC
# [5] = tested on: NCI-H460 lung
# [6] = tested on: HOP-92 NSCLC
# [7] = tested on: NCI-H522 lung
# [8] = tested on: A549/ATCC NSCLC
# [9] = tested on: 786-0 renal
# [10] = tested on: COLO 205 colon
# [11] = tested on: DU-145 prostate
# [12] = tested on: K-562 leukemia
# [13] = tested on: MALME-3M melanoma
# [14] = tested on: MDA-MB-231 breast
# [15] = tested on: RXF 393 renal
# [16] = tested on: SF-268 CNS
# [17] = tested on: SF-295 CNS
# [18] = tested on: SF-539 CNS
# [19] = tested on: UACC-257 melanoma
# [20] = tested on: M14 melanoma
SMILES,growth [1],growth [2],growth [3],growth [4],growth [5],growth [6],growth [7],growth [8],growth [9],growth [10],growth [11],growth [12],growth [13],growth [14],growth [15],growth [16],growth [17],growth [18],growth [19],growth [20]
O=C(Nc1ccc(-n2cc(-c3ccncc3)c(-c3ccc(O)c(Cl)c3)n2)cc1)c1cc(C(F)(F)F)cc(C(F)(F)F)c1,82%,93.7%,75.2%,81.2%,45%,6.71% (active),62.8%,54.8%,53.1%,82.6%,65%,36.7%,77.7%,21.3%,-21.1% (active),56%,31%,57.7%,77.1%,30.2%
C#C[C@@]1(O)[C@@H](CO)O[C@@H](n2cc(Br)c3c(Cl)ccnc32)[C@@H]1O,31.9%,47.2%,11.7%,36.4%,45%,-60.5% (active),32%,46.2%,33.5%,17.2%,-41.3% (active),14.3%,62.1%,-26.6% (active),-15.9% (active),61.7%,26.6%,17.8%,91.3%,62.4%
c1ccc2nc(Cn3cc[n+](Cc4ccc5ccccc5n4)c3)ccc2c1,48.7%,70.8%,95.3%,82.5%,77.7%,34.3%,34.5%,77.5%,101%,25.6%,88.7%,41.1%,50.2%,77.9%,86.6%,67.1%,91.5%,58.8%,21.9%,69%
Nc1nccc(=S)[nH]1,92.7%,103%,101%,100%,107%,110%,63.2%,74.3%,99.7%,127%,112%,97.8%,112%,112%,92.5%,98.6%,103%,107%,75.7%,106%
CCCC(C)(C)COC(=O)c1cccc(N)c1,103%,87.8%,80.9%,92.5%,108%,85%,60.6%,89.7%,93.6%,110%,106%,87%,92%,106%,123%,97.7%,101%,103%,83.3%,99.4%
C[C@@H]1CC2C3C[C@H](F)C4=CC(=O)C=C[C@]4(C)[C@@]3(F)[C@@H](O)C[C@]2(C)[C@@]1(O)C(=O)CO (stereo not given in full),105%,70.5%,94.6%,101%,96.2%,80%,91.9%,68%,109%,99.3%,80.8%,107%,84.7%,95.1%,120%,88.8%,116%,83.2%,88.4%,93.5%
CCN(CC)CCNC(=O)c1c(C)[nH]c(/C=C2\C(=O)Nc3cc(NC(=O)NC(=O)c4ccc(OC)cc4F)ccc32)c1C,103%,108%,105%,109%,83.7%,94.9%,104%,85.3%,-55.6% (active),94.7%,97.3%,10.9%,108%,77.8%,66.4%,102%,117%,94.7%,111%,105%
